Experiment [1] in a line: A549 cell viability effects, profiling panel, calcein-AM fluorescence, 48 h, basal (AID 1162). Particulars: higher = more signal.
Experiment [2] can be described thus: adipocyte viability effects, profiling panel, cell-based, 3T3-L1 adipocytes, calcein-AM fluorescence, 48 h, basal (AID 1163). Particulars: 3T3-L1 adipocytes viability, higher = more signal.
Experiment [3] can be described thus: HepG2 cell viability effects, profiling panel, calcein-AM fluorescence, 48 h, basal (AID 1164). Particulars: higher = more signal.
The nature of experiment [4]: MM1S cell viability effects, profiling panel, calcein-AM fluorescence, 48 h, basal (AID 1165).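 Further: viability of MM1S multiple myeloma cells under basal unstimulated conditions.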 Particulars: higher = more signal.
A short description of experiment [5]: basal RPMI8226 viability, no added stimulus, profiling panel, cell-based, calcein-AM fluorescence, 48 h, PK04 Diversity Set (AID 1166).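 Further: cells grown under basal conditions without added stimulus.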 Particulars: RPMI8226 myeloma viability, higher = more signal.
Experiment [6] in a line: basal HepG2 mitochondrial membrane potential changes, profiling panel, cell-based, JC-1 fluorescence, 24 h, 100 nL compound (AID 1167). Particulars: higher = more signal.
A short description of experiment [7]: basal 3T3-L1 adipocyte mitochondrial potential changes, profiling panel, cell-based, JC-1 fluorescence, 3T3-L1 adipocytes, 24 h, 100 nL compound (AID 1168). Particulars: JC-1 mitochondrial fluorescence, higher = more signal, called active from +8 up or from −8 down.
Experiment [8] in a line: basal RPMI8226 mitochondrial membrane potential changes, profiling panel, cell-based, JC-1 fluorescence, 24 h, 100 nL compound (AID 1169). Particulars: RPMI8226 myeloma, JC-1 mitochondrial potential fluorescence, higher = more signal.
The nature of experiment [9]: basal MM1S mitochondrial membrane potential changes, profiling panel, cell-based, JC-1 fluorescence, 24 h, 100 nL compound (AID 1170). Particulars: higher = more signal.
Experiment [10] is described as follows: A549 lung cancer cell viability effects, profiling panel, resazurin fluorescence, 24 h, PK04 Diversity Set (AID 1171). Particulars: higher = more signal, called active from +8 up or from −8 down.

Structures are written as SMILES. Calls of active or inactive are those of the source.
Further: test concentration not given here.

For the compound `CO[C@H]1O[C@H](CO)[C@@H](OC(=O)Nc2ccccc2)[C@H](OC(=O)Nc2ccc3c(c2)OCO3)[C@@H]1OC(=O)Nc1ccc2c(c1)OCO2`, the z-score in experiment [1] is 0.307; in [2], 0.85; in experiment [3], 0.17; in experiment [4], -1.51; in experiment [5], -0.735; in experiment [6], -0.493. Moreover, the z-score in [7] is 2.84 (inactive); in [8], 0.105; in experiment [9], 0.327; in [10] it was -0.429 (inactive).
With `CC[C@H]1C2=C3C(CC[C@H]4C(OC)OC[C@](C)([C@@H]34)N(C(=O)OC(C)(C)C)C2)C(CO)C1CO` (stereo not given in full), the z-score is -0.499 in experiment [1]; 0.561 in experiment [2]; 0.656 in experiment [3]; 1 in experiment [4]; 0.586 in [5]; -0.528 in experiment [6]. Moreover, the z-score was 0.0846 (inactive) in experiment [7], -0.38 in [8], -1.26 in experiment [9] and -1.28 (inactive) in experiment [10].
In the case of `CO[C@H]1O[C@H](CO)[C@@H](OC(=O)Nc2ccc(Oc3ccccc3)cc2)[C@H](OC(=O)Nc2ccccc2-c2ccccc2)[C@H]1OC(=O)Nc1ccccc1-c1ccccc1`, the z-score in experiment [1] was -4.22; in [2] it was 1.59; in experiment [3], -4.47; in [4], -3.39; in experiment [5], -4.01; in [6], -1.37. In addition, the z-score in experiment [7] is 1.64 (inactive); in [8], -0.646; in experiment [9], -1.81; in [10] it was -4.85 (inactive).
With `C[N+](C)(C)CCCCNC(=O)[C@@H]1C[C@@H]2C(=O)N3CCC[C@H]3C(=O)N2[C@@H]1c1cccc(OCCO)c1`, the z-score in experiment [1] is 0.668; in experiment [2], 1.05; in experiment [3], -0.954; in experiment [4], -0.732; in experiment [5], -0.179; in experiment [6], 0.428. Moreover, the z-score is 0.971 (inactive) in experiment [7], 0.252 in experiment [8], 0.791 in [9] and -0.141 (inactive) in [10].
With `CC(=O)Nc1ccc([C@H]2[C@H](C)CC[C@H]3C(=O)N4[C@@H](CC[C@@H](C)[C@@H]4c4ccc(NC(C)=O)cc4)C(=O)N32)cc1`, the z-score in experiment [1] is 1.04; in experiment [2], 1.1; in experiment [3] it was 0.277; in experiment [4], -0.715; in [5], -0.439; in [6], -1.16. The z-score in [7] is -0.183 (inactive); in experiment [8], -0.365; in experiment [9] it was -0.559; in experiment [10], 0.553 (inactive).
As for `CN1C(=O)C2C=CC(C(O)C3CC=CCC3)N(Nc3ccccc3)C2C1=O` (stereo not given), the z-score in experiment [1] is -0.653; in [2] it was -1.14; in [3], -0.661; in experiment [4], 0.228; in experiment [5], -1.56; in [6] it was -0.965. The z-score is -0.117 (inactive) in experiment [7], 0.116 in experiment [8], -0.608 in [9] and -0.293 (inactive) in [10].
Regarding `C#C[C@H](O[Si](C#Cc1ccccc1)(C(C)C)C(C)C)c1ccccc1`, the z-score was -1.62 in experiment [1]; -0.653 in experiment [2]; -1.47 in [3]; -2.94 in experiment [4]; -1.91 in experiment [5]; -2.74 in experiment [6]. Also, the z-score was -0.448 (inactive) in experiment [7], -0.154 in experiment [8], -1.48 in experiment [9] and -0.912 (inactive) in experiment [10].
Consider `C=CCC(OC(C)=O)[C@@H]1[C@@H](N(Cc2ccc(-c3ccccc3)cc2)C(=O)c2ccc(C)cc2)c2cc(OCCCO)ccc2N1C(=O)c1ccc(-c2ccccc2)cc1` (stereo not given in full), for which the z-score was 3.37 in [1]; 0.626 in [2]; 1.87 in experiment [3]; -0.732 in experiment [4]; 0.887 in experiment [5]; 4.05 in [6]. For the same compound, the z-score in experiment [7] was 1 (inactive); in experiment [8] it was -0.454; in experiment [9], 1.22; in [10], 2.47 (inactive).
As to `CO[C@H]1O[C@H](CO)[C@@H](OC(=O)Nc2ccc3c(c2)OCO3)[C@H](OC(=O)Nc2ccccc2)[C@@H]1OC(=O)Nc1ccccc1`, the z-score is -0.279 in [1]; -0.0955 in [2]; -1.27 in [3]; -2 in experiment [4]; -1.66 in experiment [5]; -1.17 in [6]. Further, the z-score in experiment [7] was 0.157 (inactive); in [8], -0.611; in experiment [9], -0.191; in experiment [10], -1.57 (inactive).
For the compound `O=C1O[C@H](c2ccccc2)[C@H](c2ccccc2)N2[C@H]1[C@@H](C(=O)NC[C@H](O)c1ccccc1)[C@]1(C(=O)Nc3ccc(C#CC4=CCCCC4)cc31)[C@H]2c1ccc(OCCO)cc1`, the z-score in experiment [1] is 0.0545; in experiment [2], -0.405; in experiment [3], -0.674; in [4] it was -1.24; in experiment [5], -2.29; in experiment [6], -2.36. For the same compound, the z-score in experiment [7] is 1.27 (inactive); in [8], -1.34; in [9] it was -1.52; in experiment [10] it was -0.527 (inactive).
Regarding `CCN1C(C)=C(C(=O)OC)[C@@H](c2ccccc2)N2C(=O)[C@@]3(C(=O)OC)O[C@@]12[C@@H]1C(=O)N(c2ccccc2)C(=O)[C@@H]13`, the z-score in experiment [1] is 0.0365; in [2], 1.67; in experiment [3], -0.805; in experiment [4] it was 0.871; in experiment [5], -0.892; in experiment [6] it was 0.564. The z-score in [7] was 1.17 (inactive); in experiment [8], 1.22; in experiment [9], 0.0907; in experiment [10], 0.677 (inactive).
With `CC(C)[Si]1(C(C)C)O[C@@H](c2ccccc2)c2cc(C3CC3)nc(-c3ccc(Oc4ccccc4)cc3)c21`, the z-score in experiment [1] was -0.654; in [2], 1.31; in experiment [3], 0.0626; in [4], -0.964; in experiment [5], 0.391; in experiment [6] it was 0.484. In addition, the z-score in [7] is 0.924 (inactive); in experiment [8] it was 0.38; in experiment [9] it was 0.484; in [10], 1.6 (inactive).
As to `CC(C)(C)OC(=O)CC[C@]1(C(=O)N2CCCCC2)N=C(c2ccc(OCCCO)cc2)O[C@H]1c1ccccc1`, the z-score in experiment [1] was 2.04; in experiment [2], 1.24; in experiment [3], 1.01; in experiment [4], 0.523; in experiment [5], -1.04; in [6], 2.2. Besides, the z-score was 2.09 (inactive) in experiment [7], -0.123 in [8], 0.317 in experiment [9] and -0.354 (inactive) in experiment [10].
With `COc1cc(CO)cc(I)c1O[C@H]1C=C(C(=O)NCCO)C[C@@H](NCCc2c[nH]c3ccccc23)[C@@H]1O`, the z-score is 1.74 in experiment [1]; -0.335 in experiment [2]; 0.0706 in [3]; -0.68 in experiment [4]; -0.391 in experiment [5]; -1.01 in [6]. For the same compound, the z-score in experiment [7] is 1.01 (inactive); in experiment [8], 0.166; in [9], -0.389; in experiment [10] it was 0.279 (inactive).
`C=CCC(OC(C)=O)[C@@H]1[C@@H](N(Cc2cc3ccccc3o2)C(=O)Cc2ccc(F)cc2)c2cc(OCCCO)ccc2N1C(=O)c1ccc(-c2ccccc2)cc1` (stereo not given in full): the z-score is 1.79 in experiment [1]; 0.0893 in experiment [2]; 1.01 in [3]; 0.661 in experiment [4]; 0.708 in [5]; 2.84 in experiment [6]. For the same compound, the z-score was 0.756 (inactive) in [7], 0.602 in [8], 0.0416 in experiment [9] and 1.18 (inactive) in [10].
Consider `C=C[C@H](OC)[C@@H](OC(=O)Nc1ccc(SC)cc1)c1ccc(OC)c(O)c1`, for which the z-score is 1.73 in experiment [1]; 0.182 in [2]; 0.907 in experiment [3]; 0.898 in experiment [4]; 0.524 in experiment [5]; 0.163 in experiment [6]. Also, the z-score in [7] was 1.15 (inactive); in experiment [8], 0.412; in [9] it was 0.761; in experiment [10] it was 0.595 (inactive).

The values above are taken from PubChem BioAssay.
